Test results reported in PubChem BioAssay AID2314 (National Center for Advancing Translational Sciences (NCATS), 2010).
Among all 300,000 compounds or so, about 37,000 (12%) were called active. Many of the other results were omitted from the sample, so actives are more common in it than they were. A number with no mark means an inactive call. Rule as the data show it: active = max response mostly above about 13% (no sharp cut-off); inactive = mostly below about 14%.

Assay: Cycloheximide Counterscreen for Small Molecule Inhibitors of Shiga Toxin; also: read at 38.3 µM for the half of the compounds with a filed dose; 0% is about no effect
Conditions: cell reporter, cycloheximide protein synthesis inhibition counterscreen; stronger effect = higher value

| Structure (SMILES) | max response |
| --- | --- |
| O=C(Nc1ccc2c(c1)OCCO2)c1ccc(Cl)c(S(=O)(=O)N2CCCCC2)c1 | 45.3% (active) |
| Cc1cc(S(=O)(=O)NCc2ccccn2)c(Cl)cc1Cl | -3.82% |
| COc1ccc(N(CC(=O)NCc2ccc(F)cc2)C(=O)CCC(=O)Nc2nccs2)cc1 | 2.82% |
| Cc1ccc(NC(=O)Nc2ccccc2)c(Br)c1 | 64.5% (active) |
| CS(=O)(=O)Nc1cccc(C2=NN(C(=O)c3cccc(F)c3)C(c3cccs3)C2)c1 (stereo unspecified) | -2.01% |
| COCCOC(=O)c1c(C)oc2cc(Br)c(OCC(N)=O)cc12 | -1.75% |
| COc1ccc(Cl)cc1C(=O)Nc1ccc(N(C)C(C)=O)cc1 | 34.7% (active) |
| CC(=O)N1CCN(CC(c2ccccc2)c2ccccc2)CC1 | -2.13% |
| Cc1cccc(C(=O)OCC(=O)Nc2sc3c(c2C#N)CCC3)c1 | -3.19% |
| COc1cc(/C=N/O)cc(Br)c1OS(=O)(=O)c1ccc(C)cc1 | 1.45% |
| CC(C)=C1SC(N2CCN(c3cccc(C)c3)CC2)=NC1=O | -1.33% |
| Cc1nc([N+](=O)[O-])cn1CC(=O)Nc1ccc(Cl)cc1 | -1.69% |
| O=C1OC(/C=C/c2ccccc2)=NC/1=C/c1ccco1 | -1.15% |
| O=c1[nH]c(NCCO)nnc1Cc1ccc(Cl)cc1 | -3.78% |
| CC(=O)c1cc(C#N)c(SCC(=O)C(C)(C)C)nc1C | 55.2% (active) |
| O=C(Nc1ccccc1N1CCOCC1)c1ccc(OCc2cscn2)cc1 | -3.59% |
| CCOC(=O)C1(Cc2ccccc2C(F)(F)F)CCN(C(=O)c2cc(C)n(C)n2)CC1 | 31.4% (active) |
| COc1ccc(NC(=O)C(C)SCc2ccccc2)cc1 (stereo unspecified) | 23% |
| Cc1ccc(NC(=S)NC(NC(=O)Cc2cccc3ccccc23)C(Cl)(Cl)Cl)cc1 (stereo unspecified) | -3% |
| O=C(CCCNS(=O)(=O)c1cccc2nsnc12)NCCN1CCN(c2ccccc2F)CC1 | -4.37% |
| CCOC(=O)N/N=C/c1cn(Cc2ccccc2Cl)c2ccccc12 | 4.93% |
| COCCNC(=O)COc1ccc(C)c(C)c1 | 9.18% |
| Cc1ccc(C)c(NC(=S)NNC(=O)c2csc(C)c2)c1 | 10.1% |
| COc1cccc(CSc2nc3nc(C)cc(C)n3n2)c1 | 3.55% |

| Structure (SMILES) | max response |
| --- | --- |
| Cc1ccc(-c2nc(CS(=O)(=O)CC(=O)NCc3ccc4c(c3)OCO4)c(C)o2)cc1 | -6.73% |
| CN(C)[C@@H]1C(=O)C(C(N)=O)=C(O)[C@@]2(O)C(=O)C3=C(O)c4c(O)ccc(Cl)c4[C@@H](O)[C@H]3C[C@@H]12 | 3.73% |
| O=C1NC(=Nc2ccc(Cl)cc2)SC1Cc1cccc(Cl)c1Cl (stereo unspecified) | -3.08% |
| CCOC(=O)C1(Cc2cccc(OC)c2)CCN(C(C)COC)CC1 (stereo unspecified) | 12.7% |
| Cc1cc(-c2ccc(S(=O)(=O)N3CCN(c4cccc(C(F)(F)F)c4)CC3)s2)on1 | 1.18% |
| O=C(CN1C(=O)NC(Cc2ccccc2)(Cc2ccccc2)C1=O)NCC1CCCCC1 | -2.12% |
| Cc1ccc(C2CN(C)CC2C(=O)c2ccc(F)cc2)cc1 (stereo unspecified) | -3.61% |
| CCc1cccc(CC)c1NC(=S)Nc1ccc2cn[nH]c2c1 | -0.951% |
| O=C(CN(c1cc(C(F)(F)F)ccc1Cl)S(=O)(=O)c1ccccc1)NCc1cccnc1 | -4.73% |
| O=C(O)c1ccc(NC(=O)c2cn(-c3ccccc3)nc2-c2ccc(Cl)cc2)cc1 | 10.4% |
| COc1ccc(NC(=O)COC(=O)c2ccncc2)c(OC)c1 | 0.0404% |
| Cc1ccc(/C=N/NC(=O)COc2ccccc2-c2ccccc2)cc1 | -1.02% |
| Cc1cc(C)cc(N(CC(=O)N2CC=C(c3ccccc3)CC2)S(=O)(=O)c2c(C)noc2C)c1 | 8.05% |
| Cc1cccc(C(=O)Nc2ccc(C(=O)N/N=C/c3cccc(C)n3)cc2)c1 | 5.54% |
| CCc1nc2ccc(C(=O)N3CCN(c4cccc(Cl)c4)CC3)cc2nc1CC | -0.581% |
| CCOC(=O)CSc1nc2ccc(C)cc2n2cnnc12 | 7.14% |
| O=C(Nc1cccc2ccccc12)N1CCC2(CC1)OCCO2 | 22.3% (active) |
| CCN=C1S/C(=C\c2cc(Br)ccc2OCC(=O)OCC)C(=O)N1CC | 2.07% |
| NC(=O)COC(=O)c1ccc2c(c1)C(=O)N(Cc1ccco1)C2=O | -3.87% |
| N#Cc1ccccc1NC(=O)c1cccc(COc2ccc(Cl)cc2Cl)c1 | 116% (active) |
| Cc1ccc(S(=O)(=O)N(CC(=O)N2CCc3ccccc3C2)c2cccc(Cl)c2)cc1 | -3.56% |
| O=C(Nc1ccc(Cl)cc1)OCc1cc(-c2ccccc2)on1 | 22.5% (active) |
| CCCNC(=O)c1c(Cl)cnn1-c1ccc(C)cc1 | 39.1% (active) |
| O=C(Nc1ccc(NC(=O)c2ccco2)c(Cl)c1)c1cccc([N+](=O)[O-])c1 | 5.37% |

| Structure (SMILES) | max response |
| --- | --- |
| [O-][N+]12CCCCC1CCCC2CO (stereo unspecified) | -2.81% |
| COc1ccc(O)c(C(=O)c2cnc3onc(C(C)C)c3c2)c1 | 26.6% (active) |
| COc1ccc(OCc2cc(C(=O)NCC3(C)COC3)no2)c(Cl)c1 | 40.1% (active) |
| NC(=O)C(Cc1ccccc1)NC(=O)C12CC3CC(CC(C3)C1)C2 (stereo unspecified) | 0.275% |
| CCN1C(=S)N[C@@H](c2cccc(C(F)(F)F)c2)C(C(=O)OC)=C1C | -8.93% |
| COCCOC(=O)c1[nH]c2c(c1C)C(=O)CC(c1ccc(OC)cc1)C2 (stereo unspecified) | 7.29% |
| Cc1cc(C(=O)NC2CC(C)(C)Cc3c2cnn3-c2ccccc2)n[nH]1 (stereo unspecified) | 3.28% |
| CCC/C(=N\O)c1c[nH]c2ccccc12 | 13.5% |
| CCC(=O)N1CCCc2ccccc21 | -1.65% |
| CN(Cc1ccccc1)S(=O)(=O)c1nnc(NC(=O)c2ccccc2F)s1 | -3.23% |
| CCC(=O)Oc1cccc(C(=O)Nc2ccc(-c3nnc(-c4ccco4)o3)cc2)c1 | 35.2% (active) |
| O=C(c1n[nH]c2c1CCC2)N1CCCC(Nc2cccc(F)c2)C1 (stereo unspecified) | 10.7% |
| COc1ccc(CCC(=O)OCC(=O)Nc2ccc(C)c(S(=O)(=O)N(C)C)c2)cc1 | -1.02% |
| COCCNC(=O)CCCN1C(=O)c2ccccc2Sc2ncccc21 | 5.87% |
| Oc1c(Br)cc(/C=N/NC(=S)NCC2CCCO2)cc1Br (stereo unspecified) | 1.44% |
| COc1ccccc1OC(C)C(=O)Nc1ccc(S(=O)(=O)Nc2nccs2)cc1 (stereo unspecified) | -6.41% |
| COc1cccc(-c2nc3cc(C)ccc3o2)c1 | 47.1% (active) |
| Clc1ncn(CCOc2ccccc2)c1Cl | -2.48% |
| CCCCn1c(SCC(=O)N2CCOCC2)nc2c1c(=O)n(C)c(=O)n2C | -6.86% |
| Cn1c(SCC(=O)C(C)(C)C)nnc1-c1ccccn1 | 18.9% |
| Cc1ccc(Cc2cnc(NC(=O)/C(C#N)=C/c3ccc(-c4cccc([N+](=O)[O-])c4)o3)s2)cc1 | -0.479% |
| CCOC(=O)/C(C#N)=C/c1ccc(N2CCCCC2)cc1 | 40.9% (active) |
| COc1ccc(/C=C/C2=CC(C)(C)NC(=S)N2)c(OC)c1 | 5.95% |
| CC(C(=O)N=Nc1c(O)n(C)c2ccc(Br)cc12)n1cnc2ccccc2c1=O (stereo unspecified) | 1.79% |

| Structure (SMILES) | max response |
| --- | --- |
| O=C(COC(=O)C1CCCCC1)Nc1ccc([N+](=O)[O-])cc1 | 24.8% (active) |
| O=C(NC1CCCC1)C1CC(=O)N(c2ccc(F)cc2)C1 (stereo unspecified) | -4.78% |
| CC(C)(C)n1nc2c(c1NC(=O)c1cc3ccccc3o1)CSC2 | 9.15% |
| Cc1ccc(C(=O)NC(=S)NCc2cccnc2)cc1 | 18.8% |
| COc1ccc2[nH]c(C(=O)Nc3ccccc3Cl)cc2c1 | 36.2% (active) |
| COc1cc2c(C(=O)N(C)c3cc(Cl)ccc3OC)cn(C)c(=O)c2cc1OC | -3.47% |
| Cc1ccc(OCC(=O)NCCCNC(=O)c2ccco2)cc1C | -3.33% |
| O=C1CCc2cc(S(=O)(=O)N3CCC(C(=O)NCc4ccccc4Cl)CC3)ccc2N1 | 5.54% |
| COc1cc(N2CCCC2)c(OC)cc1/C=C(/C#N)c1cccc(Br)c1 | -3.93% |
| COc1ccc(NC(=O)CCCN2C(=O)C(c3ccccc3)Oc3cccnc32)cc1 (stereo unspecified) | 21.3% |
| C#CCNc1ccc(C(=O)OCC)cc1 | 31.8% (active) |
| COc1cccc(N(CC(=O)Nc2cccc(F)c2)S(C)(=O)=O)c1 | -5.13% |
| C/C(=N\Nc1nncc2ccccc12)c1ccc(Cl)c([N+](=O)[O-])c1 | 17.3% (active) |
| Cc1ccccc1NC(=O)Cn1cc(C(=O)C2CC2)c2ccccc21 | -4.37% |
| C/C(=N/NC(=S)Nc1ccccc1)c1ccc2c(c1)OCO2 | 33.6% (active) |
| CCN(CC)S(=O)(=O)c1ccc(N2CCOCC2)c(NC(=O)C2COc3ccccc3O2)c1 (stereo unspecified) | 4.39% |
| CNC(=S)N/N=C1\C2CN3CCN(C2)CC1(c1ccccc1)C3 | 0.185% |
| CC1CCC(NS(=O)(=O)c2ccc3c(c2)CC(=O)N3)CC1 (stereo unspecified) | 8.83% |
| c1ccc2sc(N3CCNCC3)nc2c1 | 11.7% |
| C/C(=N/OC(=O)c1cccc(C(F)(F)F)c1)c1cnccn1 | -2.87% |
| O=C(CN(c1ccccc1)S(=O)(=O)c1ccc(Cl)cc1)Nc1ccccc1C(=O)N1CCCC1 | -1.5% |
| Cc1ccc(NC(=O)OCc2cncs2)cc1 | 28.5% (active) |
| COc1ccc2cc(C(=O)C3CCCN(C(=O)c4sc(C)nc4C)C3)ccc2c1 (stereo unspecified) | 15.7% |
| COc1ccccc1NC(=O)C1CCCN1S(=O)(=O)c1ccc(Cl)cc1 (stereo unspecified) | 0.961% |
